Source: PubChem BioAssay AID463212 (Sanford-Burnham Center for Chemical Genomics, 2010)
Screen size: about 330,000 compounds; about 4,400 (1.3%) were called active.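 Rule for the calls: active = growth inhibition of the mutant yeast at or above 50%; inactive = the rest.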 The list comes from a sample in which actives are over-represented; it also holds similar structures and randomly drawn compounds.

test: growth inhibition of tim23-1 ts yeast – luminescence, uHTS, primary screen (AID 463212);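 note: temperature-sensitive mutant grown at 25 °C; plate controls were DMSO-treated mutant yeast for no effect and medium wells lacking yeast for full effect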; conditions: S. cerevisiae tim23-1 growth, BacTiter-Glo luminescence, 24 h; at 20 µM; active compounds read high

inhibition, active:
CC1CCCC(C)N1C(=O)CN1CCN(c2nc(-c3ccc(F)cc3)cs2)CC1 (stereo not drawn) 52.8%
Cc1[nH]n(C(N)=S)c(=O)c1N=Nc1ccc(Cl)cc1Cl 67%
Cc1ccc(Nc2nc(-c3ccc(O)cc3O)cs2)nc1 65.9%
CCOC(=O)C1=C(C)N=c2s/c(=C\C(=O)OC)c(=O)n2C1c1ccc(OC)cc1 (stereo not drawn) 52.3%
Cc1cc(C(=O)N/N=C\C(Br)=C\c2ccccc2)c(C)o1 55.9%
Cc1ccoc1C(=O)Nc1cccc(Oc2ccccc2)c1 77.9%
Cc1nn(Cc2ccc(Cl)c(Cl)c2)c(C)c1NC(=O)c1cc(C2CC2)on1 56.6%
CCOc1cc(NC(=O)c2ccccc2C(=O)O)c(OCC)cc1NC(=O)c1ccccc1F 53%
CC1(C)C=Cc2c(ccc3c2OC[C@@H](c2ccc(O)cc2O)C3)O1 81.8%
CCC(C)c1ccc(NC(=O)COC(=O)C2CCCC2)cc1 (stereo not drawn) 56.9%
CCC(=O)Nc1nc(C)c(C(=O)Nc2cccc(Cl)c2)s1 57.9%
N/C(=N\OC(=O)CCc1ccccc1)c1ccc(Cl)cc1 73.6%
Cc1cc(N)n2nc(-c3ccc(C(C)(C)C)cc3)cc2n1 72.3%
CC(=O)N1N=C(c2ccncc2)OC1(Cc1ccccc1)Cc1ccccc1 52.9%

inhibition, inactive:
CC(=O)C1=C(O)C(=O)N(c2cccnc2)C1c1ccc([N+](=O)[O-])cc1 (stereo not drawn) 4.69%
Cc1ccc2c(N)c(C(=O)c3ccccc3)sc2n1 48.6%
Cc1csc(NC(=S)Nc2cccc(Cl)c2)n1 48.7%
CC(C(=O)NC1CCCC1)N(c1ccc(Oc2ccccc2)cc1)S(C)(=O)=O (stereo not drawn) 29.3%
CC(=O)Nc1ccc(N2C(=O)CC(Sc3nccc(C)n3)C2=O)cc1 (stereo not drawn) 10.2%
CN(CC(=O)Nc1ccccc1C(F)(F)F)C(=O)Cc1ccccc1F 14.9%
CN(C)Cc1ccccc1C1(O)c2ccccc2CSc2ccccc21 (stereo not drawn) 34.6%
COC(=O)c1ccc2c(C(C)(C)O)c(C(C)(C)O)[nH]c2c1 5.76%
CC(OC(=O)c1ccc([N+](=O)[O-])cc1)C(=O)NCC1CCCCC1 (stereo not drawn) 3.5%
O=C1N=C(N2CCCC2)S/C1=C\c1cccc(Br)c1 27.3%
CCCc1[nH]nc2c1C(c1ccc(OC)c(Cn3nc(C)c(Br)c3C)c1)C(C#N)=C(N)O2 (stereo not drawn) 0.046%
C=CCn1c(Cn2nnc3ccccc32)nnc1SCC(=O)N/N=C/c1cc(Br)cc(OC)c1O 7.67%
O=C1CC(C(F)(F)C(F)(F)C(F)(F)C(F)(F)F)=Nc2ccccc2N1 15.9%
COc1ccc(CCNC(=O)CCCCCNC(=O)N2CCn3c2nc2ccccc23)cc1OC 15%
O=C(COC(=O)c1cc[n+]([O-])cc1)Nc1ccc(Cl)c(C(F)(F)F)c1 5.05%
CC(=O)COc1ccc2c(-c3ccccc3)cc(=O)oc2c1 -1.93%
Fc1ccc2cnc(-c3ccccc3)cc2c1 31.1%
COCC(C)OC(=O)c1c(N)n(CCCN2CCOCC2)c2nc3ccccc3nc12 (stereo not drawn) 5.92%
CCCCc1nccn1CCn1ccnc1CCCC 2.76%
CC(=O)c1ccc(S(=O)(=O)NCCC(=O)N2CCN(c3ccccn3)CC2)cc1 12.9%
CCn1c(SCc2cccc(C(=O)O)c2)nnc1-c1ccc(Cl)cc1 10.3%
Cc1cc(NC(=O)c2ccc(F)cc2)ccc1NC(=O)c1ccco1 13.5%
Cc1cccc(C)c1NC(=O)CSc1nnc(-c2ccccc2)n1Cc1ccc2c(c1)OCO2 3.97%
COC(=O)CNS(=O)(=O)c1ccc(Cc2ccc(S(=O)(=O)NCC(=O)OC)cc2)cc1 31.2%
CC(=O)c1ccc(NC(=O)C2CCCN2S(=O)(=O)c2cccs2)cc1 (stereo not drawn) 14.8%
C#CCNC(=O)[C@H](Cc1ccc(C(=O)c2ccccc2)cc1)NC(=O)OC(C)(C)C 5.1%
Cc1cccc(N2CCN(C(=O)/C=C/c3ccco3)CC2)c1C 38.9%
CC(C)N(C(=O)[C@H]1C[C@H](CC(=O)NC(C)(C)C)C(=O)N2CCc3c([nH]c4ccc(Cl)cc34)[C@]12C)C(C)C 43.7%
Cc1sc2ncnc(Sc3nc4ccccc4s3)c2c1C 14.7%
CC(=C/c1ccccc1)/C=N/NC(=O)c1cc(C)oc1C -0.867%
CC1CCN(Cc2nc3c(c(=O)n(C)c(=O)n3C)n2CCc2ccccc2)CC1 5.06%
CN1CCN(C(=O)c2ccc(-c3ccc(Br)cc3)o2)CC1 4.87%
Cc1cccc(NC(=O)Cn2cc(C(=O)c3ccco3)c3ccccc32)c1 7.71%
COc1cc(C(=O)NCC(c2ccco2)N2CCCC2)ccc1OCc1ccccc1 (stereo not drawn) 2.02%
CCCCN1C(=O)/C(=C(/C#N)C(N)=O)c2ccccc21 21.8%
O=C1NC(Cc2ccc(O)cc2)c2nc3ccc(Cl)cc3c(=O)n2-c2ccccc21 (stereo not drawn) 15%
CCOc1ccc(NC(=O)CCC(=O)n2nc(C)cc2C)cc1 14.6%
CCN=c1sc(C(=O)Nc2ccccc2)c(C)n1CC -9.39%
COc1ccc(C(=O)ON=C2c3ccccc3-c3ccccc32)cc1OC 0.197%
OCCN1CCN(c2nnc(-c3ccccc3)c3ccccc23)CC1 -13.1%
CCN(C(=O)CSc1nnnn1-c1ccccc1OC)C1CCS(=O)(=O)C1 (stereo not drawn) -2.5%
CCOc1cc(NC(=O)Nc2ccccc2)c(OCC)cc1NC(=O)CC 7.41%
CC(C)c1ccc(S(=O)(=O)N2CCN(C(C)C(=O)NC3CCCC3)CC2)cc1 (stereo not drawn) 13.4%
CC(=O)Nc1cccc(C(=O)OCC(=O)c2ccc3c(c2)OCO3)c1 2.44%
C(=N/N1CCN(c2ccccc2)CC1)/c1cccs1 15.3%
COc1ccc(/C=N/N(C)C2=NS(=O)(=O)c3ccccc32)cc1OC 1.27%
CCNC(=O)NC(=O)C(C)OC(=O)c1cc(S(=O)(=O)N2CCCCCC2)ccc1OC (stereo not drawn) 19.4%
Cc1ccc(NC(=O)Cn2c(=O)n(CCC(=O)NC3CCN(Cc4ccccc4)CC3)c(=O)c3ccccc32)cc1 -1.05%
Cc1ccc(S(=O)(=O)N2CC(O)C[C@H]2C(=O)OCC(=O)Nc2ccc(N3CCOCC3)cc2)cc1C (stereo partly drawn) 4.11%
CNC(=O)COc1ccc(S(=O)(=O)Nc2ccccc2)cc1 8.77%
Cn1nc(C(F)(F)F)c(-c2ccc(F)cc2)c1NC(=O)CSCC(=O)O -1.38%
[O-][n+]1c2c(nn1-c1ccc(Cl)c(Cl)c1)-c1nonc1CC2 4.72%
Cc1cc(O)c(C(=O)/C=C/c2c(F)c(F)c(F)c(F)c2F)c(=O)o1 19.1%
CCN(C(=O)c1cc([N+](=O)[O-])ccc1NCc1cccnc1)c1ccccc1 24.3%
COc1cccc(CNc2ncc(-c3ccccc3)n2C)c1 -8.62%
CCOC(=O)/C=C/C(=O)OCC(=O)NC(c1ccccc1)c1ccccc1 40.9%
O=C(CNC(=O)c1cccs1)N/N=C/c1cccc(Br)c1 16.1%
COc1ccc(N=Nc2c(-c3ccc(OC)cc3)[nH]oc2=O)cc1 2.46%
CC(=O)Nc1sc2c(c1C(c1cccc(F)c1)N1CCN(CCO)CC1)CCCC2 (stereo not drawn) 14.7%
